RORgamma inh = qHTS for inhibitors of ROR gamma transcriptional activity; 310,000 tested, 5.4% active; Drosophila S2 Gal4-RORgamma UAS-luciferase reporter, 20 h; Potency, µM (top dose mostly 53.6 µM), actives largely listed as inhibitors; Nuclear receptor ROR-gamma (Mus musculus), P51450; also: nearly all actives have a fitted effect of over 60% in size
Target sequence (P51450 whole entry, looked up, the tested form may be a part): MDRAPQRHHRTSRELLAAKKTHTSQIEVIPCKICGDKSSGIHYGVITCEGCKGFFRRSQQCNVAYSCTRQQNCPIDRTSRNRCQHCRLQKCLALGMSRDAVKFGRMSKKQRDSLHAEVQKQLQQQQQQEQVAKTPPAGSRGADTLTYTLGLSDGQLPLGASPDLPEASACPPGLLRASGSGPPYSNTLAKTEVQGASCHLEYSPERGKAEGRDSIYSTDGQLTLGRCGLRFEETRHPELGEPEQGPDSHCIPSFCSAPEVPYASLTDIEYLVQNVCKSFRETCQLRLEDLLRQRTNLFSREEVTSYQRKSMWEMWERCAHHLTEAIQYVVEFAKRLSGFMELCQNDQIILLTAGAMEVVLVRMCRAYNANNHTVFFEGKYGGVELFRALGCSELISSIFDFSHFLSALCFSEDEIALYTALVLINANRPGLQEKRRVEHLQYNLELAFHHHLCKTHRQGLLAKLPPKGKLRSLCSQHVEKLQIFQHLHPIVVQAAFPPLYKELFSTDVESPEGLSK
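Drosophila Schneider cells stably carrying a metallothionein-driven Gal4 DBD–ROR gamma fusion and a UAS-Photinus luciferase reporter were exposed to compound for 1 hr, then induced with copper sulfate (700 uM final) for 20 hr at ambient temperature before luminescence reading.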
ELG1 repair inh = qHTS screen for small molecules that inhibit ELG1-dependent DNA repair in human embryonic kidney (HEK293T) cells expressing luciferase-tagged ELG1 | HEK293T ELG1-luciferase reporter, luminescence, 16 h; DNA damage induced by 5-fluorouridine | Potency, µM (series often up to 46.1 µM), usual class: inhibitors | 330,000 tested, 2.3% active | AID 504467, 2011; also: nearly all actives have a fitted effect of over 55% in size
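5-Fluorouridine DNA damage + compound/DMSO, 2,000 cells/well, 16 h, 37 °C/5% CO2. ONE-Glo, 30 min RT, luminescence. Readout = decrease in reporter signal.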
TDP1 cell noCPT = qHTS for Inhibitors of human tyrosyl-DNA phosphodiesterase 1 (TDP1): qHTS in cells in absence of CPT; DT40 Tdp1-/- hTDP1 cells, no CPT, ATP luminescence, 48 h; Potency, µM (top dose mostly 46.2 µM), hits mostly inhibitors; 420,000 tested, 15% active; also: nearly all actives have a fitted effect of over 55% in size
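Seeded 400 DT40-hTDP1 cells/well (vehicle DMSO, no 20 nM CPT); pinned compounds; ≥48 hr at 37 °C; CellTiter-Glo luminescence as viability measure.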
TDP1 cell CPT = qHTS for Inhibitors of human tyrosyl-DNA phosphodiesterase 1 (TDP1): qHTS in cells in presence of CPT; Potency, µM (highest dose often 46.2 µM), most hits filed as inhibitors; 420,000 tested, 12% active; chicken DT40 Tdp1-/-;hTDP1 cells + 20 nM CPT, ATP luminescence, 48 h; AID 686979, 2013; also: nearly all actives have a fitted effect of over 55% in size
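Cell growth measured by CellTiter-Glo luminescence after a minimum 48 h, 37 C compound exposure with 20 nM CPT in Tdp1-knockout DT40 cells stably expressing hTDP1, seeded 400/well; qHTS titration format.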
Gal4-VP16 FLuc = VP16 counterscreen qHTS for inhibitors of ROR gamma transcriptional activity. Drosophila S2 Gal4-VP16 UAS-luciferase, luminescence, 20 h. Potency, µM (series often up to 53.6 µM), usual class: inhibitors. 310,000 tested, 3.5% active;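 also: Gal4-VP16 expression switched on by copper sulfate through the metallothionein promoter; nearly all actives have a fitted effect of over 50% in size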
IL1B secr inh = qHTS for Inhibitors of Inflammasome Signaling: IL-1-beta AlphaLISA Primary Screen. activity change, % at 57.5 µM. 360,000 tested, 4.7% active. THP-1 LPS/ATP IL-1B secretion, AlphaLISA, 16 h; hits give low values; in the data active = activity change below about -50%; inconclusive = mostly about -30% to -49%
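THP-1 cells pretreated 1 hr with compounds (up to 57.5 uM final), then stimulated with LPS (250 ng/mL final) plus ATP (1.25 mM final); secreted IL-1B measured by AlphaLISA after 16 hr, decreased signal indicating inhibition.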
Numbers stand for hits; n = inactive; u = inconclusive; x = no result shown; [ ] = remark or other dose. The list is not random: actives were taken first. Their share in the collection is about 21%. Unless noted, calls follow the shape of the dose curve; as a rule, active = well fitted curve in the direction sought with a large enough effect; inconclusive = small, poorly fitted or top-dose-only effect, or another doubt; inactive = no such curve, though single readings can be large; an effect the other way counts as inactive or inconclusive.

SMILES	RORgamma inh	ELG1 repair inh	TDP1 cell noCPT	TDP1 cell CPT	Gal4-VP16 FLuc	IL1B secr inh
COc1ccc2nc(-c3ccc(CN4CCC(n5c(=O)[nH]c6ccccc65)CC4)cc3)c(-c3ccccc3)nc2c1	x	x	15µM	18µM	x	-61
COc1cc(C)c(CN2CC=C(c3ccc(F)cc3)CC2)cc1C	n[1.91 µM]	n	u	n	n	n
Cc1ccc(C(=O)Nc2nc3ccccc3n2CCN2CCCC2)cc1	2.51µM	u	13µM	14.6µM	7.08µM	n
C[C@H](NC(=O)[C@@H](N)Cc1ccc(O)cc1)C(=O)N[C@@H](Cc1ccccc1)C(=O)NCC(=O)N[C@@H](Cc1ccc(O)cc1)C(=O)N1CCC[C@H]1C(=O)N[C@@H](CO)C(N)=O	x	x	n[4.12 µM]	n[4.12 µM]	x	x
COc1cccc2c1C(=O)c1c(O)c3c(c(O)c1C2=O)C[C@@](O)(C(=O)CO)C[C@@H]3O[C@H]1C[C@H](N)[C@H](OC2CCCCO2)[C@H](C)O1 (stereo partly specified)	u	x	u	0.28µM	n	x
O=C(CCn1c(=O)oc2ccccc21)N1CCN(C(c2ccccc2)c2ccccc2)CC1	n	13µM	u	16.4µM	n	-64.6
O=c1[nH]c2ccccc2n1C1CCN(Cc2ccc(-c3nc4ccc(F)cc4nc3-c3ccccc3)cc2)CC1	x	x	6.5µM	4.1µM	x	-61
CCCn1c(C(=O)c2ccccc2)nc2ccccc21	n	n	n	n	n[10 µM]	n
Cc1ccccc1C1=NCC(=O)N(CC(=O)NCc2ccco2)c2sc3c(c21)CCCC3	u	u	22.4µM	16.4µM	12.6µM	-70.6
C=CC(C)=O	n	x	x	x	n	x
O=C(Cl)c1ccccc1F	n	x	x	x	n	x
COc1ccccc1OCCCn1cc(C=O)c2ccccc21	u	u	20.6µM	u	0.002µM	u
C[C@H](CCC(=O)O)[C@H]1CC[C@H]2[C@@H]3C(=O)C[C@@H]4CC(=O)CC[C@]4(C)[C@H]3CC(=O)[C@]12C	n	n	n	u	n	n
CC1C(=O)OC2CCN3CC=C(COC(=O)[C@](C)(O)[C@]1(C)O)C23 (stereo partly specified)	n	x	n	u	n	x
CCC(=O)Nc1ccc(C(=O)OCc2ccccc2Cl)cc1	n	u	u	u	n	n
COC(=O)C1=Nc2ccccc2/C1=C\c1c(O)n(-c2ccc(Br)cc2)c(=O)[nH]c1=O	u	n	u	u	u	u
CCCCCCC(C)OC(=O)COc1ccc(Cl)cc1Cl (stereo unspecified)	n	x	n	n	n	x
Cn1c(=O)oc2cc(S(=O)(=O)N3CCC(C(=O)N4CC=C(c5ccccc5)CC4)CC3)ccc21	n	u	11.6µM	23.1µM	n	n
CCOC(=O)[C@]12Cc3ccccc3[C@H]1N(Cc1ccccc1)C(=O)c1ccccc12	x	x	u	u	x	n
C#C[C@@]1(O)CCC2C3CCC4=C/C(=N/OCC(=O)NC(CCC(N)=O)C(=O)O)CC[C@]4(C)C3CC[C@@]21C (stereo partly specified)	n	n	n	n	n	n
COP(=O)(OC)c1nc(-c2ccc([N+](=O)[O-])cc2)oc1N1CCCCC1	n	n	20.6µM	u	n	n
Cc1ccc(Cl)cc1NC(=O)Cn1c(=O)oc2cc(S(=O)(=O)N3CCCCCC3)ccc21	x	x	16.4µM	14.6µM	x	x
Nc1nonc1C(=O)N/N=C/c1ccc([N+](=O)[O-])o1	u	n	9.2µM	7.31µM	u	-87.2
Cc1ccc(S(=O)(=O)N(C)C[C@H]2Oc3cc(Br)ccc3S(=O)(=O)N([C@H](C)CO)C[C@H]2C)cc1	x	x	29.1µM	u	x	n
CCCCn1c(N)c(C(=O)NCc2cccs2)c2nc3ccccc3nc21	n	23.1µM	u	n	n	-58.0
SMILES	RORgamma inh	ELG1 repair inh	TDP1 cell noCPT	TDP1 cell CPT	Gal4-VP16 FLuc	IL1B secr inh
CCN1C(=O)/C(=C/c2ccc(N(CC)CC)cc2OC)C(=O)NC1=S	n	n	n	u	n	-55.0
COc1ccc(CCNC(=O)c2ccc3c(c2)N(Cc2cccc(Cl)c2)C(=O)CS3)cc1OC	x	x	23.1µM	20.6µM	x	x
CC(=O)OC1C(O)C(C)OC(OC2C(OC(=O)C3CCC4C(C3)OC3(CC(OC(=O)/C=C/c5ccccc5)C(C)CO3)C43CO3)OC(C)C(O)C2OC(C)=O)C1O (stereo unspecified)	x	x	0.0731µM	0.146µM	x	-98.2
COc1ccc2c(c1)CCc1c(C(=O)Nc3c(C)nn(Cc4ccccc4C)c3C)noc1-2	x	x	10.3µM	23.1µM	x	x
COC(=O)C1C2c3ccccc3C(c3ccccc32)C1(C)C(=O)OC (stereo unspecified)	x	x	n	n	x	n
Cl/C=C/CCl	n	x	x	x	n	x
Nc1c(C(=O)Nc2ccc(Cl)c(C(F)(F)F)c2)sc2nc3c(cc12)N1CCC3CC1	x	x	13µM	13µM	x	x
COc1ccc(CCNCc2ccsc2)cc1OC	u	n	n	n	n	n
S=c1nc(-c2ccccc2)n(-c2ccccc2)[nH]1	10µM	u	n	u	u	n
Cc1c(C(=O)NCCC2=CCCCC2)oc2ccc(S(=O)(=O)N3CCC4(CC3)OCCO4)cc12	n	u	23µM	18µM	n	-66
CCN(CC)CCCNC(=O)c1c(O)c2ccccc2n(Cc2ccccc2)c1=O	n	n	23µM	18µM	n	n
Cc1nc2ccccc2c(=O)n1-c1ccc(Cl)c(Cl)c1	n	u	u	u	n	n
COc1cccc(C(=O)C2CCCN(Cc3ccc4nsnc4c3)C2)c1 (stereo unspecified)	n	n	u	u	n	n
Cn1c(=O)oc2cc(S(=O)(=O)N3CCC(C(=O)N4CCN(c5ccccc5)CC4)CC3)ccc21	n	u	20.6µM	u	n	n
Cc1ccc(O)c(C(=O)c2cc(C(=O)NCc3ccccc3)c(=O)n(Cc3ccccc3)c2)c1	n	u	11.6µM	7.31µM	n	n
Cc1cccc(-n2nc(C)c(C(=O)N3CCN(c4ccccc4)CC3)c2-n2cccc2)c1	x	x	20.6µM	16.4µM	x	x
CN1C2CNC(=O)CC1C1CCC2C1 (stereo unspecified)	x	x	n	n	x	n
Nc1c(C(=O)NCc2ccco2)c2nc3ccccc3nc2n1CCN1CCOCC1	n	u	u	u	n	n
O.O.O.O=C([O-])C(O)C(O)C(=O)[O-].O=C([O-])C(O)C(O)C(=O)[O-].[K+].[K+].[Sb].[Sb] (stereo unspecified)	x	x	n	n	x	x
CCNC(C)Cc1cccc(C(F)(F)F)c1 (stereo unspecified)	n	x	n	n	n	x
CCOC(=O)[C@]12Cc3cc(C)ccc3[C@H]1N(C(C)C)C(=O)c1ccccc12	x	x	6.51µM	10.3µM	x	-113.1
Cc1cc(-n2c(/C=C/c3ccc(Br)s3)nc3ccccc3c2=O)ccc1Br	x	x	u	14.6µM	x	x
O=[N+]([O-])c1cccc(O)c1	n	n	n	u	n	n
COc1ccccc1OCCCn1cc(C(=O)C2CC2)c2ccccc21	n	u	u	u	n	n
O=P1(c2ccccc2)Nc2ccccc2N1c1ccccc1 (stereo unspecified)	x	x	u	u	x	n
